Experimental data taken from PubChem BioAssay (Tox21).
Records with an inconclusive call do not appear. Calls of active or inactive are those of the source. Unless noted, calls follow the shape of the dose curve; as a rule, active = well fitted curve in the direction sought with a large enough effect in the repeat runs; inconclusive = weak or mixed curves; inactive = no such curve, though single readings can be large; an effect the other way counts as inactive or inconclusive.

Key:
[1] = A CellTox Green Cytotoxicity Assay to monitor cytotoxicity in HEK293 cells - 32 hour (AID 1224881); also: nearly all actives have a fitted effect of over 40% in size
Procedure, shortened: (§1)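 Cytotoxicity was tracked continuously in HEK293 cells by a DNA-binding dye excluded from viable cells. Compounds were transferred in DMSO 5 h after seeding; fluorescence was recorded at intervals up to 40 h.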

[2] = A CellTox Green Cytotoxicity Assay to monitor cytotoxicity in HepG2 cells - 32 hour (AID 1224883); also: nearly all actives have a fitted effect of over 50% in size
Procedure, shortened: (§2)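 Real-time, homogeneous cytotoxicity readout: dead-cell DNA staining by CellTox Green in HepG2 monolayers, fluorescence measured at timed intervals up to 40 h of continuous compound exposure.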

[3] = A CellTox Green Cytotoxicity Assay to monitor cytotoxicity in HEK293 cells - 8 hour (AID 1224884); also: nearly all actives have a fitted effect of over 35% in size
Procedure, shortened: as §1

[4] = qHTS RealTime-Glo MT Cell Viability Assay in HepG2 cells - 16 hour (AID 1224885); also: nearly all actives have a fitted effect of over 50% in size
Procedure, shortened: (§3)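 Cells + NanoLuc/prosubstrate dispensed (600 cells/well) → 5 h at 37 C/5% CO2 → compounds in DMSO transferred → 40 h incubation at 37 C, luminescence read at 0, 8, 16, 24, 32, 40 h.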

[5] = qHTS RealTime-Glo MT Cell Viability Assay in HEK293 cells - 8 hour (AID 1224887); also: top concentration of the series differs between compounds; nearly all actives have a fitted effect of over 50% in size
Procedure, shortened: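 Nonlytic bioluminescent viability monitoring. HEK293 at 600 cells/well with reagent; 5 h settle; compound transfer by pintool; plates held at 37 C and read at set time points.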

[6] = A CellTox Green Cytotoxicity Assay to monitor cytotoxicity in HEK293 cells - 16 hour (AID 1224888); also: nearly all actives have a fitted effect of over 35% in size
Procedure, shortened: as §1

[7] = qHTS RealTime-Glo MT Cell Viability Assay in HepG2 cells - 0 hour (AID 1224889); also: nearly all actives have a fitted effect of over 50% in size
Procedure, shortened: as §3

[8] = A CellTox Green Cytotoxicity Assay to monitor cytotoxicity in HepG2 cells - 8 hour (AID 1224890); also: nearly all actives have a fitted effect of over 45% in size
Procedure, shortened: as §2

[9] = qHTS assay to identify small molecule antagonists of the estrogen receptor alpha (ER-alpha) signaling pathway using the BG1 cell line in the presence of 0.1 nM 17-beta-estradiol - cell viability counter screen (AID 1259241); also: nearly all actives have a fitted effect of over 40% in size
Procedure, shortened: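 Live-cell protease activity (CellTiter-Fluor fluorescence, 30 min) was read in the same wells after VM7Luc4E2 cells had been exposed to compounds with 0.1 nM 17beta-estradiol for 22 hr at 37C.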

[10] = qHTS assay to identify small molecule antagonists of the androgen receptor (AR) signaling pathway using the MDA cell line in the presence of 0.5 nM R1881 - cell viability counter screen (AID 1259242); also: nearly all actives have a fitted effect of over 45% in size
Procedure, shortened: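 Cytotoxicity toward MDA-kb2 cells is measured by CellTiter-Fluor live-cell protease fluorescence after 16 hr compound exposure at 37C in the presence of 0.5 nM R1881 stimulator.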

[11] = target: Estrogen receptor (Homo sapiens) (UniProt P03372); experiment: qHTS assay to identify small molecule antagonists of the estrogen receptor alpha (ER-alpha) signaling pathway using the BG1 cell line in the presence of 0.1 nM 17-beta-estradiol (AID 1259244); also: nearly all actives have a fitted effect of over 50% in size
Chain of Estrogen receptor (Homo sapiens) (P03372 whole entry, looked up): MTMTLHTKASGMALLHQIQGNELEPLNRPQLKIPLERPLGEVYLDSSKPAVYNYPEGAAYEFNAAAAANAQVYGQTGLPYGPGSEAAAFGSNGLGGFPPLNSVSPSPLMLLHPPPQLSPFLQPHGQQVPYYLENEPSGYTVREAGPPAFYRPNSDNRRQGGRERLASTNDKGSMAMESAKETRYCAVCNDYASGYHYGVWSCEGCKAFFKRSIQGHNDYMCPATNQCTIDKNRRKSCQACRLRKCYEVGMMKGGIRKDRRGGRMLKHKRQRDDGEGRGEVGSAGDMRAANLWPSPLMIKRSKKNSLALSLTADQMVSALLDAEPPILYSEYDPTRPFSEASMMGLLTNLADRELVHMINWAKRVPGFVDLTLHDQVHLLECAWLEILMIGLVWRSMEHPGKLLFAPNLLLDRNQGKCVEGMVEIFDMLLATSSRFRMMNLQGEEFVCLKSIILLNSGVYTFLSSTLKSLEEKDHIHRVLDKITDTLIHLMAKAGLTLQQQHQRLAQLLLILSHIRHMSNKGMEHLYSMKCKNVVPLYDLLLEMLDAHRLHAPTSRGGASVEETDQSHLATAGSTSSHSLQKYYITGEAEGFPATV
Procedure, shortened: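 After 5 days in hormone-depleted medium (charcoal-stripped serum, no phenol red), VM7Luc4E2 cells were seeded, incubated 24 h, then co-treated with compound and 0.1 nM (final) estradiol for 22 h before luminescence detection.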

[12] = qHTS assay to identify small molecule phospholipidosis (PLD) inducers (AID 1259344; active = well fitted curve in the direction sought with a large enough effect; an effect the other way counts as inactive or inconclusive)
Procedure, shortened: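 Phospholipidosis is scored by imaging LipidTOX-stained pits in HepG2 cells exposed to compound for 24 h at 37 C; pit counts and integrated intensities per well and per cell serve as outputs.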

[13] = qHTS assay to identify small molecule HDAC inhibitors (AID 1259364); also: top concentration of the series differs between compounds; nearly all actives have a fitted effect of over 45% in size
Procedure, shortened: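 Homogeneous cell-based luminescent assay of endogenous class I/II HDAC activity; HCT-116 cells, 2 h compound exposure, 30 min HDAC-Glo development at RT.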

[14] = qHTS assay to identify small molecule HDAC inhibitors - cell viability counter screen (AID 1259365)
Procedure, shortened: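 HCT-116 (wild type), 1,500 cells/well, overnight 37C/5% CO2; compound in DMSO 2hr; CellTiter-Glo 30min RT; luminescence read.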

[15] = qHTS assay to identify small molecule agonists of the sonic hedgehog signaling (Shh) pathway - cell viability counter screen (AID 1259366); also: nearly all actives have a fitted effect of over 50% in size
Procedure, shortened: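 CellTiter-Fluor fluorescence read-out, 1 hr at 37C, added after 23hr compound exposure. Cells: 3T3 Gli1-Luc, an NIH/3T3 clone with stably integrated Gli1-Luc reporter, plated 4hr before compound.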

[16] = qHTS assay to identify small molecule antagonists of the sonic hedgehog signaling (Shh) pathway - cell viability counter screen (AID 1259367); also: nearly all actives have a fitted effect of over 55% in size
Procedure, shortened: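 Cells: 3T3 Gli1-Luc, 2,000/well, 4 hr pre-incubation. Compounds in DMSO, then conditioned medium. Incubation 24 hr, 37C, 5% CO2. CellTiter-Fluor at 23 hr, 1 hr, fluorescence.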

[17] = qHTS assay to identify small molecule agonists of the sonic hedgehog signaling (Shh) pathway (AID 1259368; calls by dose curve;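 also: NIH/3T3-derived 3T3Gli1-Luc cells carrying a stable Gli1-driven firefly luciferase reporter; series mostly up to about 92 µM; nearly all actives have a fitted effect of over 15% in size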)
Procedure, shortened: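 Steps: seed 3T3 Gli1-Luc cells, incubate 4 hr at 37 C, pin-transfer compounds in DMSO alongside a positive control, incubate 24 hr, add luciferase detection reagent, wait 30 min at room temperature, read luminescence.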

[18] = qHTS RealTime-Glo MT Cell Viability Assay in HEK293 cells - 24 hour (AID 1224886)
Procedure, shortened: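 Tox21 10K qHTS, HEK293, 600 cells/well, RealTime-Glo reagent co-dispensed with cells; 5 h preincubation, compound by pintool, 37 C, luminescence at 0–40 h.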

[19] = A CellTox Green Cytotoxicity Assay to monitor cytotoxicity in HepG2 cells - 0 hour (AID 1224882); also: nearly all actives have a fitted effect of over 35% in size
Procedure, shortened: as §2

[20] = target: Androgen receptor (Homo sapiens) (UniProt P10275); experiment: qHTS assay to identify small molecule antagonists of the androgen receptor (AR) signaling pathway using the MDA cell line in the presence of 0.5 nM R1881 (AID 1259243); also: nearly all actives have a fitted effect of over 50% in size
Chain of Androgen receptor (Homo sapiens) (P10275 whole entry, looked up): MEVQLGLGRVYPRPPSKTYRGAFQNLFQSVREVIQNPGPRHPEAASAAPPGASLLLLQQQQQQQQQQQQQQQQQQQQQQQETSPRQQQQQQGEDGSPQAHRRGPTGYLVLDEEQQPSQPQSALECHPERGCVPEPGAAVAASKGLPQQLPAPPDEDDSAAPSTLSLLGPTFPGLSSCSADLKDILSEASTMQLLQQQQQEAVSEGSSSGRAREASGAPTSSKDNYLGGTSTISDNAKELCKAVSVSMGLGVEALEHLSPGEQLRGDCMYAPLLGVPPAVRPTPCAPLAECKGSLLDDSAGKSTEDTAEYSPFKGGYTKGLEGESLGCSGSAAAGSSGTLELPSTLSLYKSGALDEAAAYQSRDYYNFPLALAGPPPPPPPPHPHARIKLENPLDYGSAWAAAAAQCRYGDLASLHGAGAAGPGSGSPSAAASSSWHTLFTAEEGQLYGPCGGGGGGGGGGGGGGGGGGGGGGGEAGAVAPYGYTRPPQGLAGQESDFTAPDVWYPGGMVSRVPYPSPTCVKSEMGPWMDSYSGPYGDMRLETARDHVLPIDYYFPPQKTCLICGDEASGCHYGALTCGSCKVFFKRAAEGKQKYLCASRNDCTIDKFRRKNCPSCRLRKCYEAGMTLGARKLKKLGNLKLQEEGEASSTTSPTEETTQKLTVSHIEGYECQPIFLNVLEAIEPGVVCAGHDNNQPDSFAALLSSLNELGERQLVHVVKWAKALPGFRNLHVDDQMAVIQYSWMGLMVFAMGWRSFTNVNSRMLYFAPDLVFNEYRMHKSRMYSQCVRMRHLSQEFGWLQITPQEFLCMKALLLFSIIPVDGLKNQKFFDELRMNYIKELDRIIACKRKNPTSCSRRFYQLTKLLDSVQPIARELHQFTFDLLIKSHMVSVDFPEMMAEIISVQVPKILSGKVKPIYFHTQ
Procedure, shortened: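 Steps: seed MDA-kb2 cells, incubate 5 hr at 37C; pin-transfer compounds in DMSO; add R1881 to 0.5 nM final; incubate 16 hr; add ONE-Glo, wait 30 min at room temperature; read luminescence.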
% is scaled to controls: 0 for no effect and ±100 for the full control effect.

COc1cc(C(=O)OC(COCCC(C)C)CN2CCOCC2)cc(OC)c1OC (stereo not given)
inactive: outcome [1] | Potency [2] | outcome [3] | outcome [4] | Potency [5] | outcome [6] | Potency [7] | outcome [8] | outcome [9] | outcome [10] | outcome [11] | outcome [12] | Potency [13] | outcome [14] | Potency [15] | Potency [16] | outcome [17]

Clc1cc(Cl)cc(Cl)c1
inactive: outcome [1] | Potency [2] | outcome [3] | outcome [4] | Potency [5] | outcome [6] | Potency [7] | outcome [10] | outcome [11] | Potency [13] | outcome [14] | Potency [15] | Potency [16] | outcome [17]

CC(=O)c1ccc2ccccc2c1
inactive: outcome [1] | outcome [3] | outcome [4] | Potency [18] | outcome [6] | Potency [7] | outcome [9] | outcome [10] | outcome [11] | Potency [13] | outcome [14] | Potency [15] | Potency [16]

CC(C)(C)C(=O)Oc1ccc(S(=O)(=O)Nc2ccccc2C(=O)NCC(=O)O)cc1
inactive: Potency [19] | Potency [2] | outcome [3] | outcome [4] | Potency [18] | Potency [5] | outcome [6] | Potency [7] | outcome [8] | outcome [9] | outcome [10] | outcome [11] | outcome [12] | Potency [13] | outcome [14] | Potency [15] | Potency [16] | outcome [17]

CO/N=C(\C(=O)N[C@@H]1C(=O)N2C(C(=O)O)=C(CSc3nc(=O)c(O)nn3C)CS[C@H]12)c1csc(N)n1
inactive: outcome [1] | Potency [2] | outcome [3] | outcome [4] | Potency [18] | Potency [5] | outcome [6] | Potency [7] | outcome [10] | outcome [11] | outcome [12] | Potency [13] | outcome [14] | Potency [15] | Potency [16] | outcome [17]

O=C(O)c1cc(C(=O)O)cc(C(=O)O)c1
inactive: outcome [1] | Potency [2] | outcome [3] | outcome [4] | Potency [18] | Potency [5] | outcome [6] | Potency [7] | outcome [9] | outcome [10] | outcome [11] | Potency [13] | outcome [14] | Potency [15] | outcome [17]

C[C@H]1C[C@H]2[C@@H]3CCC4=CC(=O)C=C[C@]4(C)[C@H]3C(=O)C[C@]2(C)[C@@]1(O)C(=O)CO
inactive: outcome [1] | Potency [2] | outcome [3] | outcome [4] | Potency [18] | outcome [6] | Potency [7] | outcome [8] | outcome [9] | outcome [10] | outcome [11] | PLD induction [12] 2.13% [at 7.66 µM] | Potency [13] | outcome [14] | Potency [16] | outcome [17]

CCCCCCC1CCC(=O)O1 (stereo not given)
inactive: outcome [1] | Potency [2] | outcome [3] | outcome [4] | Potency [18] | outcome [6] | Potency [7] | outcome [9] | outcome [10] | outcome [11] | Potency [13] | outcome [14] | Potency [15] | Potency [16] | outcome [17]

N[C@@H](CCC(=O)O)C(=O)O
inactive: Potency [19] | Potency [2] | outcome [3] | outcome [4] | Potency [18] | Potency [5] | outcome [6] | Potency [7] | outcome [8] | outcome [9] | outcome [10] | outcome [11] | outcome [12] | Potency [13] | outcome [14] | Potency [15] | Potency [16] | outcome [17]

CCCCc1ccc2c(n1)[C@@H](c1ccc(OC)cc1C[C@H](C)C(=O)O)[C@H](C(=O)O)[C@H]2c1ccc2c(c1)OCO2
inactive: Potency [19] | Potency [2] | outcome [3] | outcome [4] | Potency [18] | Potency [5] | outcome [6] | Potency [7] | outcome [8] | outcome [9] | outcome [10] | outcome [11] | Potency [13] | outcome [14] | Potency [15] | Potency [16]

CC(CO)(CO)[N+](=O)[O-]
inactive: outcome [1] | outcome [3] | outcome [4] | Potency [18] | Potency [5] | outcome [6] | Potency [7] | outcome [8] | outcome [9] | outcome [10] | outcome [11] | Potency [13] | outcome [14] | Potency [16]

O=C(CO)[C@@H](O)[C@H](O)[C@@H](O)CO
inactive: outcome [1] | outcome [3] | outcome [4] | Potency [18] | outcome [6] | Potency [7] | outcome [9] | outcome [10] | outcome [11] | outcome [12] | Potency [13] | outcome [14] | Potency [15] | Potency [16] | outcome [17]

O=[N+]([O-])c1cncn1CCN1CCOCC1
inactive: Potency [19] | Potency [2] | outcome [3] | outcome [4] | Potency [18] | Potency [5] | outcome [6] | Potency [7] | outcome [8] | outcome [9] | outcome [10] | Potency [20] | outcome [11] | Potency [13] | outcome [14] | Potency [15] | Potency [16]

CC(C)C[C@@H](N)C(=O)O
inactive: cytotoxicity increase [1] -1.55% [at 15.8 µM] | cytotoxicity increase [2] -8.17% [at 15.8 µM] | cytotoxicity increase [3] -0.255% [at 15.8 µM] | activity change, negative = cytotoxic [4] 2.37% [at 15.8 µM] | activity change, negative = cytotoxicity [18] 1.4% [at 15.8 µM] | activity change [6] 1.15% [at 15.8 µM] | activity change, negative = cytotoxicity [7] 0.397% [at 15.8 µM] | cytotoxicity increase [8] -17.7% [at 15.8 µM] | activity change, negative = cytotoxicity [9] -0.157% [at 19 µM] | viability change, negative = cytotoxic [10] -2.1% [at 19 µM] | outcome [12] | activity change, negative = inhibition [13] 7.66% [at 19 µM] | activity change, negative = cytotoxicity [14] -1.99% [at 19 µM] | viability change, negative = cytotoxic [15] -2.88% [at 19 µM] | viability change, negative = cytotoxic [16] 1.81% [at 19 µM] | activity change [17] -0.808% [at 18.9 µM]

Cc1cc(C)c(N=Nc2c(O)c(S(=O)(=O)O)cc3cc(S(=O)(=O)O)ccc23)cc1C
inactive: cytotoxicity increase [1] 10.2% [at 6.97 µM] | cytotoxicity increase [2] -2.71% [at 6.97 µM] | cytotoxicity increase [3] 0% [at 6.97 µM] | activity change, negative = cytotoxic [4] 0.476% [at 6.97 µM] | activity change [6] 15.4% [at 6.97 µM] | activity change, negative = cytotoxicity [7] 4.39% [at 6.97 µM] | cytotoxicity increase [8] 3.92% [at 6.97 µM] | activity change, negative = cytotoxicity [9] -12.4% [at 8.39 µM] | viability change, negative = cytotoxic [10] -3.59% [at 8.39 µM] | activity change, negative = inhibition [11] -1.05% [at 8.39 µM] | activity change, negative = inhibition [13] -2.59% [at 8.39 µM] | activity change, negative = cytotoxicity [14] -2.91% [at 8.39 µM] | viability change, negative = cytotoxic [15] -2.37% [at 8.39 µM] | viability change, negative = cytotoxic [16] -9.99% [at 8.39 µM] | activity change [17] -1.73% [at 8.39 µM]
